The sample as a whole holds a higher share of hits than the screen did.
Pf Dd2 growth: qHTS Primary assay for Inhibitors of Plasmodium falciparum Dd2 growth in vitro; P. falciparum Dd2 growth, SYBR Green, 72 h; 4.3% of 120,000 active; Potency, µM (doses to about 28.9 µM), without a hit: top-dose activity, negative = inhibition, actives largely listed as inhibitors; active = well fitted inhibition curve with a large enough effect;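 note: plate controls were DMSO vehicle for no effect and reference drug for full effect; nearly all actives have a fitted effect of over 65% in size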
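Infected erythrocytes (Dd2, 0.3% parasitemia, 2.5% hematocrit final) are added to compound in RPMI-1640/Albumax II medium, grown 72 h at 37C in low oxygen, then lysed with saponin/Triton-X containing SYBR Green and read by fluorescence.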
* = called active by the depositor; i = inactive; [ ] = dose if it differs, or a comment. Potency is the fitted concentration of half-maximal effect.

SMILES	Pf Dd2 growth
CCOc1ccc(C(=O)c2oc3ccccc3c2NC(=O)c2cc(-c3ccc(C)cc3)on2)cc1	14%
COCCNC(=O)Cc1ccc(N(Cc2ccc(C)cc2)C(=O)c2ccco2)cc1	5.6µM*
Cc1cc(C)c2nc(N(Cc3cccnc3)C(=O)c3cccs3)sc2c1	10µM*
COc1ccc(-c2cc(C[C@H]3CNCC[C@H]3CC(=O)N3CCN(C(C)=O)CC3)no2)cc1	5%
CCc1cccc(NC(=O)c2c(C)oc3nc(C)nc(N4CCCC4)c23)c1	-9%
CC(C)OC(=O)c1cccnc1SCC(=O)Nc1ccc(C(F)(F)F)cc1Cl	3.2µM*
COc1ccccc1C(=O)N1CCCC1c1noc(COc2ccc(F)cc2)n1 (stereo not drawn)	i
CCCNC(=O)N1CCC(=O)N(CC)C2(CCOCC2)C1	24%
Cn1cccc1C(=O)N1CCC(c2noc(COc3ccc(F)cc3)n2)CC1	i
Clc1ccc(CSc2nc(NCCc3ccccc3)c3ccccc3n2)cc1	10µM*
O=C(COc1ccccc1)NCC(c1cccs1)S(=O)(=O)c1ccc(Cl)cc1 (stereo not drawn)	22%
COc1ccc(C(=O)N[C@H]2CO[C@H]3[C@@H]2OC[C@@H]3n2cc(CC3CCCCC3)nn2)cc1	-24%[44.1 µM]
Cc1ccc(C)c(C(=O)N2CCN(C(=O)c3nnn4c3COC(c3ccc(Cl)cc3)C4)CC2)c1 (stereo not drawn)	i
O=C(CSc1nc2c([nH]c3ccccc32)c(=O)n1-c1ccccc1)c1ccc(Cl)cc1	30%
CCOc1ccc(C(=O)Nc2ccc(-c3cc4ccccc4oc3=O)cc2)cc1Br	23%
Fc1ccc(C2Cn3nnc(-c4nc(-c5cccnc5)no4)c3CO2)cc1 (stereo not drawn)	i
COc1ccc(OC2CN(Cc3ccsc3)C2)cc1	-1%[44.1 µM]
Cc1ccc(Cl)cc1N1CCN(CCCNC(=O)c2ccc3nc(N4CCCCC4)sc3c2)CC1	i
Cn1nccc1-c1cc2c(ccn2C)c(C(=O)NCCc2cnc[nH]2)n1	i
O=C1Nc2ccccc2CC12CCCCN2[S+](=O)([O-])c1cccs1 (stereo not drawn)	-2%
CN(C)c1cccc(C(=O)Nc2nc3ccc(S(=O)(=O)N4CCCC4)cc3s2)c1	13µM*
Cc1nc2ccc(S(=O)(=O)CCC(=O)Nc3ccccc3C)cc2s1	-23%
COCCNc1ncc(-c2ccncc2)c2c1OCC2	28%[44.1 µM]
CC1CCCCN1C(=O)CSc1n[nH]c(-c2ccccc2Cl)n1 (stereo not drawn)	8%
COc1ccccc1-c1nc(C(=O)NCc2ccc3c(c2)OCO3)n2ccncc12	13µM*
SMILES	Pf Dd2 growth
COc1ccccc1C(=O)N1CCC2(C1)C(=O)N(C)c1ccccc12 (stereo not drawn)	i
CC1=C[C@@H](CNS(=O)(=O)c2ccccc2)[C@H](C(C)C)C[C@H]1CC(=O)NCc1ccccn1	i
FC(F)(F)Oc1cccc(CN2CCC[C@H]2c2nc(-c3ccc(N4CCOCC4)nc3)no2)c1	-12%
Cn1ccnc1C(=O)N1C[C@@H](Oc2ccccc2)C[C@H]1C(=O)NC1CC1	8%
CC1=C[C@@H](CNc2ccccn2)[C@H](C(C)C)C[C@H]1Cc1nnc(-c2cncn2C)o1	5.6µM*
CCOC(=O)c1sc2nc(C)n(CC(=O)Nc3cccc(Cl)c3)c(=O)c2c1C	27%
CN(C)c1ccc(CN2CCC3(CC2)COc2ccccc2C(=O)N3)cc1	1.1µM*
O=C(NCc1cccnc1)c1ccc2c(c1)n(Cc1ccccc1)c(=O)c1ccnn12	-23%
COCCNC(=O)[C@@H]1C[C@@H](O)CN1C1CCN(C(=O)c2ccsc2)CC1	-19%
Fc1ccc(-c2cnc([C@@H]3COCCN3C3CCC3)[nH]2)cc1	-6%[44.1 µM]
CCS(=O)(=O)NCCc1csc2nc(-c3ccc(C)cc3)nn12	7%
COCCN1C(=O)c2ccccc2C(C(=O)NCCc2c[nH]c3ccccc23)C12CCCC2 (stereo not drawn)	-4%
CCNc1ncnc2c1CN(C1CCNC1)C(=O)CN2C (stereo not drawn)	7%
Cc1ccc(C(=O)N2C[C@@H](CO)[C@H](c3nc(C4CC4)no3)C2)nc1	i
COCCN(Cc1ccccc1F)C(=O)c1cnc(Nc2ccccc2)nc1	-5%
COc1ccc2nc([C@H]3CCN(C(C)C)C3)[nH]c2c1	32µM*
CCc1ccc(Nc2nc(-c3ccccc3F)no2)cc1	i
COc1cc(C)c2c(c1C)C[C@H](C(C)C(=O)NCc1cccs1)CC2 (stereo partly drawn)	11µM*
Fc1cccc(-c2cnc(Nc3ccc(N4CCOCC4)cc3)c3c2CCO3)c1	i
COc1ccc(C(=O)N2C[C@@H](Oc3ccccc3)C[C@H]2C(=O)NC2CC2)c(OC)c1	-5%
O=C1C(OCC2CC2)C2(CCCCC2)N1C1CCN(Cc2ccncc2F)CC1 (stereo not drawn)	i
Cc1cc(C(=O)NC2CCc3nnc(C4CC4)n3CC2)no1 (stereo not drawn)	14%
Cc1ccc2c(C)c(C(=O)NCC(c3ccc(Cl)cc3)N3CCOCC3)oc2c1 (stereo not drawn)	-20%
CCn1cc2nc(SCc3cccc(Cl)c3)n(Cc3ccc(C)cc3)c(=O)c2n1	i
CCN1CCC(c2nc3ccc(F)cc3c(=O)[nH]2)CC1	0%[44.1 µM]
SMILES	Pf Dd2 growth
COc1ccc(CCNC(=O)Cn2ncc3c(=O)oc4ccccc4c32)c(OC)c1	25%
CC(C)c1ccccc1OCC(=O)c1ccc2c(c1)N(CC(=O)N1CCCCC1)C(=O)CO2	i
COc1ccc(Cl)cc1NC(=O)C[C@H]1NC(=O)c2ccccc2NC1=O	-23%
COCC(=O)N[C@@H]1C=C[C@@H](c2c(C)nn(-c3ccc(C(C)(C)C)cc3)c2C)C1	-14%[44.1 µM]
CCC(Nc1ccc(-c2nc(-c3ccccn3)no2)cc1[N+](=O)[O-])c1ccccc1 (stereo not drawn)	3.5µM*
Cc1cccc(C2C=C(c3ccc(C)c(C)c3)Nc3nnnn32)c1 (stereo not drawn)	11µM*
Cc1nn(-c2ccc(C(C)C)cc2)c(C)c1[C@@H]1C=C[C@@H](NC(=O)Nc2ccc(Cl)cc2)C1	-3%
C=CCCC(=O)N1CCOc2c(O)cc(-c3nc4ccccc4s3)cc2C1	11µM*
O=C(Cn1ccc(=O)[nH]c1=O)N1C[C@H]2CC[C@@H]1CN(Cc1cscn1)C2	1%
Fc1ccc(-c2cccc(CN3CC4CCC(C3)N4c3ccc(C(F)(F)F)cc3)c2)c(F)c1	-3%
Cc1c(CNCCCc2ccccc2)c(C(=O)O)c(C)n1Cc1cccc(Cl)c1	8.9µM*
CCc1ccc(C(=O)c2cn(CC(=O)Nc3cc(OC)cc(OC)c3)c3ccc(CC)cc3c2=O)cc1	22%
COc1ccc(-c2csc3ncnc(Nc4cc(OC)cc(OC)c4)c23)cc1	i
CCOC(=O)c1cnc2c(C(F)(F)F)cccc2c1Nc1cccc(C(=O)OC)c1	2.8µM*
CN(C)C(=O)c1cc(-c2cnccc2Cl)c2cccn2n1	11%
CCC1=NS(=O)(=O)c2cc(NC(=O)C3CC3)ccc2N1CC(C)C	4.5µM*
COc1ccc(S(=O)(=O)NCC(c2ccc(N(C)C)cc2)N2CCc3ccccc32)cc1F (stereo not drawn)	-33%
COc1ccc(OC)c(NC(=O)Cn2cnc3sc(C)c(S(=O)(=O)N4CCN(c5ccccc5OC)CC4)c3c2=O)c1	11µM*
COc1ccc(NC(=O)CSc2nc3nc(C)cc(C)n3n2)cc1	-11%

Source: PubChem (National Center for Advancing Translational Sciences (NCATS))
